This passage reports Potency results from PubChem BioAssay (Tox21).

A short description of assay [1]: Nuclear factor erythroid 2-related factor 2/antioxidant responsive element (Nrf2/ARE) small molecule agonists: qHTS cell viability counter screen in human keratinocytes (AID 1919968; active = well fitted curve in the direction sought with a large enough effect in the repeat runs; an effect the other way counts as inactive or inconclusive; note: nearly all actives have a fitted effect of over 55% in size; note: potency is the fitted concentration of half-maximal effect). The procedure, abridged:
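KeratinoSens HaCaT cells, 1,500/well, preincubated 5 h, then exposed to compounds in DMSO for 23 h at 37 C/5% CO2. Viability read as CellTiter-Fluor fluorescence after 1 h, in the same wells as the ARE-luciferase read.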

Assay [2] in a line: Nuclear factor erythroid 2-related factor 2/antioxidant responsive element (Nrf2/ARE) small molecule agonists: luciferase reporter gene qHTS assay in human keratinocytes (AID 1919969). Note: nearly all actives have a fitted effect of over 35% in size. Note: potency is the fitted concentration of half-maximal effect. A general note: Reporter assays use an easily measured gene product as a stand-in for the process of interest.
The target of assay [3] is Gonadotropin-releasing hormone receptor (Homo sapiens) (UniProt P30968). The assay is described as follows: Human gonadotropin-releasing hormone receptor (GnRHR) small molecule agonists, calcium flux assay in GnRHR-HEK293 cells (AID 1920063). Note: nearly all actives have a fitted effect of over 35% in size. The essentials:
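HEK293 cells stably expressing human GnRHR were dye-loaded for 1 h at 37 C. Compound was added in agonist mode and fluorescence (Ex/Em 480/540) recorded kinetically for 3 min. Fifteen concentrations, triplicates.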
A general note: Calcium assays in cells follow changes in intracellular calcium, usually with a dye or a luminescent sensor.

Assay [4] addresses KiSS-1 receptor (Homo sapiens) (UniProt Q969F8). As to the kind of experiment: Human kisspeptin (KISS1R) small molecule agonists, calcium flux assay in KISS1R-HEK293 cells (AID 1920064; active = well fitted curve in the direction sought with a large enough effect in the repeat runs; an effect the other way counts as inactive or inconclusive). The essentials:
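HEK293 cells stably expressing human KISS1R were loaded with calcium dye for 1 h at 37 C, then given compound; fluorescence (Ex/Em 480/540) was read kinetically for 3 min. Fifteen concentrations, triplicate.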

Assay [5] is described as follows: G protein-coupled receptor (GPCR) small molecule agonists, calcium flux assay: HEK293 wild type cell line counter screen (AID 1920065). The essentials: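 Wild-type HEK293 cells plated 18 h, loaded with calcium dye 1 h at 37 C, then compounds added in agonist mode (ATP as positive control). Kinetic fluorescence Ex/Em 480/540 recorded 3 min at 1 sec intervals; 15 concentrations, triplicate.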

A short description of assay [6]: p53 small molecule agonists, cell-based qHTS assay with human liver microsomes: qHTS cell viability counter screen (AID 1963579). Note: nearly all actives have a fitted effect of over 45% in size. Note: potency is the fitted concentration of half-maximal effect. The essentials:
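Metabolic activation used human liver microsomes and NADPH, both 0.5 mg/mL final, over 16 hours at 37 C on p53RE-bla cells (4,000/well). Cytotoxicity measured by CellTiter-Glo luminescence, 30 min at room temperature.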

Assay [7] is described as follows: p53 small molecule agonists, cell-based qHTS assay: qHTS cell viability counter screen (AID 1963581). Note: nearly all actives have a fitted effect of over 45% in size. The essentials: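 p53RE-bla HCT-116 cells, compounds added 5 h after plating and incubated 16 h at 37 C. Cytotoxicity measured in the same wells as intracellular ATP by CellTiter-Glo luminescence after 30 min at room temperature.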
The target of assay [8] is 5-hydroxytryptamine receptor 2A (Homo sapiens) (UniProt P28223). As to the kind of experiment: 5-hydroxytryptamine receptor 2A (HTR2A) small molecule antagonists, cell-based qHTS assay (AID 1963586). Note: nearly all actives have a fitted effect of over 45% in size. The essentials: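 Antagonist-mode intracellular calcium assay: DOI (4 nM) added after 5 min compound pre-incubation at room temperature to dye-loaded HTR2A-CHO cells. Fluorescence followed for 3 min, sampled every second.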
A general note: qHTS replaces the single test concentration by a dilution series.

Assay [9] has the same target. As to the kind of experiment: 5-hydroxytryptamine receptor 2A (HTR2A) small molecule agonists, cell-based qHTS assay (AID 1963587). Note: nearly all actives have a fitted effect of over 30% in size. The essentials: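 CHO cells stably expressing human HTR2A, plated 18 h, loaded with calcium dye 1 h at 37 C. Agonist mode: compounds added and intracellular calcium fluorescence recorded kinetically for 2 min at 1 sec intervals.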
In assay [10] the target is Muscarinic acetylcholine receptor M1 (Homo sapiens) (UniProt P11229). As to the kind of experiment: Cholinergic receptor muscarinic 1 (CHRM1) small molecule antagonists, cell-based qHTS assay (AID 1963588). Note: nearly all actives have a fitted effect of over 40% in size. The procedure, abridged:
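CHRM1-CHO calcium-flux assay, antagonist mode. Cells were seeded 18 h, dye-loaded 1 h at 37 C and given compound for 5 min at RT, then acetylcholine was added at 50nM. FDSS fluorescence was read 3 min; 15 concentrations, three runs.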

For assay [11] the target is unchanged. The assay is described as follows: Cholinergic receptor muscarinic 1 (CHRM1) small molecule agonists, cell-based qHTS assay (AID 1963589). Note: nearly all actives have a fitted effect of over 35% in size. The essentials: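 CHO cells stably expressing human CHRM1 were loaded with calcium dye for 1 h at 37 C, then compound was added in agonist mode. Intracellular calcium fluorescence was followed kinetically at 1 s intervals. Fifteen concentrations were tested in three independent runs.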

Assay [12] in a line: cAMP Responsive Elements (CRE) small molecule agonists, cell-based qHTS assay (AID 1963590). The essentials: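 CRE-bla HEK 293T cells, 2,000/well in DMEM with 10% dialyzed FBS and 25 mM HEPES, pre-incubated 18 h at 37 C, then exposed to compound 3 h at 37 C. Beta-lactamase reporter read with LiveBLAzer B/G FRET substrate after 2 h at room temperature.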
A short description of assay [13]: cAMP Responsive Elements (CRE) small molecule antagonists, cell-based qHTS assay (AID 1963591; active = well fitted inhibition curve with a large enough effect in the signal ratio in the repeat runs, not every such curve was filed as active; the % refers to the signal ratio; note: potency is the fitted concentration of half-maximal effect). The essentials: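 CRE-bla HEK293T cells plated 18 h, then given compound plus NKH477 at 0.25 uM final for 3 h at 37C. Beta-lactamase reporter read with LiveBLAzer B/G FRET substrate after 2 h at room temperature.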
For assay [14], the target named is Beta-2 adrenergic receptor (Homo sapiens) (UniProt P07550). The assay is described as follows: Adrenergic beta2 receptor (ADRB2) small molecule antagonists, cell-based qHTS assay (AID 1963592). Note: nearly all actives have a fitted effect of over 50% in size. Note: potency is the fitted concentration of half-maximal effect. The essentials:
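Cells (CHO, stable ADRB2 overexpression) incubated 18-20hr at 37C; compounds added from DMSO; agonist mix (1nM isoproterenol, 100uM IBMX, 25uM Ro-20-1724) added; 0.5hr RT; d2-cAMP and anti-cAMP-cryptate added; 1hr RT; 665/615 nm read.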

Assay [15] has the same target. As to the kind of experiment: Adrenergic beta2 receptor (ADRB2) small molecule agonists, cell-based qHTS assay (AID 1963593).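 Note: CHO cells stably overexpressing human ADRB2.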 The procedure, abridged:
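CHO cells stably over-expressing ADRB2 were plated overnight at 37C, then dosed with compounds plus a stimulation mix containing 100uM IBMX and 25uM Ro-20-1724 for 0.5hr at room temperature. cAMP was measured by HTRF competition, 1hr.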

Assay [16] has as its target D(2) dopamine receptor (Homo sapiens) (UniProt P14416). The assay is described as follows: Dopamine D2 receptor (DRD2) small molecule agonists, cell-based qHTS assay (AID 1963594). Note: nearly all actives have a fitted effect of over 35% in size. The procedure, abridged:
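HEK293 cells stably expressing human DRD2, pre-treated with PDE inhibitor Ro20-1724 (0.1 mM final) and compound 10 min at room temperature, then stimulated with NKH477 (200nM […]) for 30 min. cAMP read by HTRF (665/620 nm).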

The target is the same in assay [17]. The assay is described as follows: Dopamine D2 receptor (DRD2) small molecule antagonists, cell-based qHTS assay (AID 1963595; active = well fitted inhibition curve with a large enough effect in the signal ratio in the repeat runs, with a control signal flat; the % refers to the signal ratio). The essentials: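 Human DRD2 antagonist qHTS measuring cAMP by HTRF. The cells are exposed to compound for 10 min, then to NKH477 (200 nM) and quinpirole (12 nM) for 30 min at RT, with Ro20-1724 (0.1 mM) present throughout.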
The nature of assay [18]: p53 small molecule agonists, cell-based qHTS assay with rat liver microsomes: qHTS cell viability counter screen (AID 1963580). Note: nearly all actives have a fitted effect of over 45% in size. The procedure, abridged: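 Viability is assessed in parallel with the p53 reporter read: HCT-116 p53RE-bla cells receive compounds plus rat microsomes and NADPH (0.5 mg/mL final apiece), incubate 16 h at 37 C, and then CellTiter-Glo luminescence is recorded.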

Values joined by “and” are separate entries in the source; they are usually repeats but may differ in a detail not shown here. Equal values may be shown once. Inconclusive results are not listed. A structure can be active in one record and inactive in another. Active and inactive are the calls of the source. Unless noted, calls come from the whole dose curve.

Sequence of 5-hydroxytryptamine receptor 2A (Homo sapiens) (P28223 whole entry, looked up): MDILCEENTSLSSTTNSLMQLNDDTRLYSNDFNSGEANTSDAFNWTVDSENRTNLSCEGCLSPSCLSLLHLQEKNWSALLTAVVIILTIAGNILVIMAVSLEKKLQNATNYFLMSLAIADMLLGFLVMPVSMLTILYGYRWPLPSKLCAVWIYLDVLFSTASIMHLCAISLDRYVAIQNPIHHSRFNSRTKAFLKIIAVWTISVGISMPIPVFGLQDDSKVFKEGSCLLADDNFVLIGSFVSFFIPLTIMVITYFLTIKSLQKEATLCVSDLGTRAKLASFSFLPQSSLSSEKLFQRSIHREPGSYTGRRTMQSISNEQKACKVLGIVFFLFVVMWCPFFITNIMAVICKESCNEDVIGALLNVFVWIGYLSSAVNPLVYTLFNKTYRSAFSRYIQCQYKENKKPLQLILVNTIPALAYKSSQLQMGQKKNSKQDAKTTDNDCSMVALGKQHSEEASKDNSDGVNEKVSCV
Sequence of KiSS-1 receptor (Homo sapiens) (Q969F8 whole entry, looked up): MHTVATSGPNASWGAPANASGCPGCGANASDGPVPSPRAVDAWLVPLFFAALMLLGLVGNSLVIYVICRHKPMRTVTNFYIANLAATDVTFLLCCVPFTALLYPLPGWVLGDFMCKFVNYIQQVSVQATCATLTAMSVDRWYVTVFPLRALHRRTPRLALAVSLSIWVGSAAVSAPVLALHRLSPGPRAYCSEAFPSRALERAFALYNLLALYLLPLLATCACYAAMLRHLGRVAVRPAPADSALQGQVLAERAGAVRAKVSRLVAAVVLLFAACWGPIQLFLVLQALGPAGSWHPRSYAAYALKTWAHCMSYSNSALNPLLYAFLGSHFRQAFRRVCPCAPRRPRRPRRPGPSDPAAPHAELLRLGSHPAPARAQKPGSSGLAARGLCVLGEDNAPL
Sequence of Gonadotropin-releasing hormone receptor (Homo sapiens) (P30968 whole entry, looked up): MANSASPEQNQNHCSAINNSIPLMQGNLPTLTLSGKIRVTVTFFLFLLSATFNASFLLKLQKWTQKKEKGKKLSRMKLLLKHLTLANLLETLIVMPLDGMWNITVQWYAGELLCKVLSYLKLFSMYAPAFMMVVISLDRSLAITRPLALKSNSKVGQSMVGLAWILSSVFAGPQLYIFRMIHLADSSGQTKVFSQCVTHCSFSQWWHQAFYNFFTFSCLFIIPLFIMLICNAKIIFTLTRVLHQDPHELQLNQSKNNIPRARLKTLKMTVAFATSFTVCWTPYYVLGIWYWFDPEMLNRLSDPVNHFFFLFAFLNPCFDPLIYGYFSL
Sequence of D(2) dopamine receptor (Homo sapiens) (P14416 whole entry, looked up): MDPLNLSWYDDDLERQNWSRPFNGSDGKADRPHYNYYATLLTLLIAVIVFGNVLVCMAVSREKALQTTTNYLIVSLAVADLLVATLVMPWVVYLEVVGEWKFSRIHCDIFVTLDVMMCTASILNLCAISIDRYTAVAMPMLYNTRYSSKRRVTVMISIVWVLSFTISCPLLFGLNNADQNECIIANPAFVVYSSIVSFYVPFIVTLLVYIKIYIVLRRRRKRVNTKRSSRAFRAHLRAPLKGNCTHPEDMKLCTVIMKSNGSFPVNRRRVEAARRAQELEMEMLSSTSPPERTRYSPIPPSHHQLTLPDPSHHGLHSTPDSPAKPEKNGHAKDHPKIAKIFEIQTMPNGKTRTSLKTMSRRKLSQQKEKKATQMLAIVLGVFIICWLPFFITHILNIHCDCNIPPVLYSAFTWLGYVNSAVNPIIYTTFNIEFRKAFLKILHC
Sequence of Beta-2 adrenergic receptor (Homo sapiens) (P07550 whole entry, looked up): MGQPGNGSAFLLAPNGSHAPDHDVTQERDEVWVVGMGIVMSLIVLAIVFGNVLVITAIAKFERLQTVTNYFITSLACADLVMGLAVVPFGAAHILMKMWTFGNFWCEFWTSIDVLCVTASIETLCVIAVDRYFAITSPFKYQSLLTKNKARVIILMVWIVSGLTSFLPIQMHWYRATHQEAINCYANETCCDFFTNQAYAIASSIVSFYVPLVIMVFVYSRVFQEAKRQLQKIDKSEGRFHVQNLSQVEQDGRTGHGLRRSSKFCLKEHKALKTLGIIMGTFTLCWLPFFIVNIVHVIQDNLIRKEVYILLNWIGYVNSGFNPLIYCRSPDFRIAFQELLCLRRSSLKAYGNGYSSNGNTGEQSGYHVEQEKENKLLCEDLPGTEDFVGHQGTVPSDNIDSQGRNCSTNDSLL
Sequence of Muscarinic acetylcholine receptor M1 (Homo sapiens) (P11229 whole entry, looked up): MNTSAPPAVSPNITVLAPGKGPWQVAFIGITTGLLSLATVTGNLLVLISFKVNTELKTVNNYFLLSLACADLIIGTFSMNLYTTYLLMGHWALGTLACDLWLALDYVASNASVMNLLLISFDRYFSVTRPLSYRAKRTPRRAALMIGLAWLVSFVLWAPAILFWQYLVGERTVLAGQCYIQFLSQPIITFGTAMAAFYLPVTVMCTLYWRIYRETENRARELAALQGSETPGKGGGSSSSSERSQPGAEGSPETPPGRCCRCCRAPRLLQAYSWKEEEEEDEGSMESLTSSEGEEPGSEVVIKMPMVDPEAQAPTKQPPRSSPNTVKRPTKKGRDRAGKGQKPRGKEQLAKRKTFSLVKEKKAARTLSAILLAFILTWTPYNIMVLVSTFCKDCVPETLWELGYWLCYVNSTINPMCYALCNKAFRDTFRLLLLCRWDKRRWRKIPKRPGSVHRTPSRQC

On to `CCCCCCCCCCCCCCCCCC(=O)OCC(O)CO` (stereo not given), for which the Potency result in assay [1], in [2], in [3], in [4], in assay [5] and in assay [6] was “inactive” throughout. Moreover, the Potency result in assay [7], in assay [8], in assay [9], in assay [10], in assay [11] and in [12] was “inactive” throughout. Besides, the Potency result in assay [13], in assay [14], in assay [15], in [16] and in assay [17] was “inactive” throughout.
In the case of `COc1c(Cl)c(Cl)c(Cl)c(Cl)c1Cl`, the Potency result in assay [1], in assay [2], in assay [3], in assay [4], in assay [5] and in assay [6] was “inactive” in each case. The Potency entry in [18], in assay [7], in assay [8], in [10], in [11] and in assay [12] was “inactive” each time. Further, the Potency entry in assay [13], in [15], in assay [16] and in [17] was “inactive” each time.
`Oc1ccc(Cl)cc1Cc1cc(Cl)ccc1O`: the Potency in assay [1] is 27.8 µM (active) and 61.1 µM (active); in assay [2] it was “inactive and 33.5 µM (active)”; in assay [6], 40.8 µM (active) and inactive; in [13], 49.4 µM (active); in [14], 48.6 µM (active). For the same compound, the Potency result in [3], in assay [4], in assay [5], in assay [8], in [9] and in [10] was “inactive” each time. The Potency result in assay [11], in [16] and in assay [17] was “inactive” throughout.
On to `O=C(O)[C@H](O)[C@@H](O)[C@H](O)[C@H](O)CO`, for which the Potency entry in [1], in [2], in assay [3], in assay [4], in assay [5] and in assay [6] was “inactive” throughout. Moreover, the Potency entry in [18], in assay [7], in [8], in assay [9], in assay [10] and in assay [12] was “inactive” each time. Besides, the Potency entry in assay [13], in assay [14], in assay [16] and in assay [17] was “inactive” throughout.
`O=C(O)CCCC[C@@H]1SC[C@@H]2NC(=O)N[C@@H]21`: the Potency entry in assay [1], in assay [2], in assay [3], in assay [4], in [5] and in [6] was “inactive” each time. In addition, the Potency entry in assay [18], in assay [7], in assay [8], in assay [9], in [10] and in [11] was “inactive” throughout. The Potency entry in assay [12], in [13], in [14], in assay [15], in [16] and in assay [17] was “inactive” each time.
For `CCCCCCCCCC(=O)OC`, the Potency entry in assay [1], in assay [2], in assay [3], in assay [4], in [5] and in assay [6] was “inactive” each time. For the same compound, the Potency result in assay [18], in assay [7], in [9], in assay [10], in assay [11] and in [12] was “inactive” in each case. The Potency result in assay [13], in [14], in assay [15], in [16] and in assay [17] was “inactive” throughout.
Regarding `C=C(C)C(=O)OCC(C)O` (stereo not given), the Potency entry in assay [1], in assay [2], in [3], in assay [4], in [5] and in assay [6] was “inactive” throughout. Also, the Potency result in assay [18], in assay [7], in assay [8], in [9], in assay [10] and in assay [11] was “inactive” each time. The Potency result in assay [12], in assay [14], in assay [15], in assay [16] and in [17] was “inactive” in each case.
